# Assay results as given in PubChem BioAssay AID372 (MTDP, 2006).
# About 770 (0.77%) of roughly 100,000 compounds were called active. This excerpt belongs to a sample that is enriched for actives. A number with no mark means an inactive call. No stated cut-off is given here; in the data, active means inhibition above about 50%; inactive means the rest.
# Target: Gag-Pol polyprotein (Human immunodeficiency virus type 1 group M subtype B (isolate HXB2)) (UniProt P04585)
# Test: RNase H inhibition, HIV 1 Gag Pol polyprotein, FRET biochemical assay, screening (AID 372)
# Conditions: HIV-1 RT RNase H, FRET RNA/DNA substrate fluorescence; at 10 µM; hits give high values
row,SMILES,inhibition
1,CCc1cc(CC)c(/C=N/O)c(CC)c1/C=N/O,0%
2,COc1ccc(-c2nc3cc(NC(=O)c4ccc(C)c([N+](=O)[O-])c4)ccc3o2)cc1OC,3%
3,O=C(/C=C/c1ccc(-c2ccccc2Cl)o1)c1ccc(F)cc1,47%
4,COc1ccc(C(=O)NC(CC(=O)O)c2ccccc2)cc1 (stereo unspecified),0%
5,CCOc1ccc(C(=O)NCc2ccco2)cc1Br,5%
6,N=C1S/C(=C\c2cc3c(cc2[N+](=O)[O-])OCO3)C(=O)N1c1ccc(F)cc1,55% (active)
7,O=C(Nc1ccc(F)cc1F)c1cccc(I)c1,4%
8,Cc1ccc2c(c1)C1C=CCC1C(C(=O)O)N2 (stereo unspecified),27%
9,O=C(NCCO)C(=O)Nc1ccc(Oc2ccccc2)cc1,6%
10,O=c1cc2oc3cc(O)c(O)cc3c(-c3ccccc3[N+](=O)[O-])c-2cc1O,69% (active)
11,CC(=O)N(c1ccccc1)C1CC(C)Nc2ccccc21 (stereo unspecified),1%
12,O=C(N/N=C/c1c[nH]c2ccccc12)c1cc(O)cc(O)c1,8%
13,CN(C)c1ccc(/C=C(\C#N)c2nc(-c3ccc4c(c3)OCO4)cs2)cc1,16%
14,CCOC(=O)C1=C(C)N=c2s/c(=C\c3ccc(-c4ccc(Cl)cc4)o3)c(=O)n2C1c1cc(OC)ccc1OC (stereo unspecified),7%
15,COc1ccc(OCCOc2ccc(Br)cc2/C=C2\SC(=S)NC2=O)cc1,34%
16,O=C1S/C(=C/c2ccc3c(c2)OCO3)C(=O)N1CN1CCCC1,10%
17,O=C(COc1cccc(Br)c1)N/N=C/c1ccc(Cl)cc1,7%
18,CC1=C(C(=O)Nc2ccc(Br)cc2)C(c2ccc(C)cc2)NC(=S)N1 (stereo unspecified),57% (active)
19,Cc1ccc(N2NC(=O)/C(=C/c3ccc(O)c(O)c3)C2=O)cc1,51% (active)
20,COc1ccc(Cl)cc1NC(=O)C(=O)NCc1ccc(C)cc1,30%
21,COc1cc([N+](=O)[O-])ccc1-c1ccc(/C=C2\C(=O)N(c3ccc(C(=O)O)cc3)N=C2C)o1,26%
22,COc1cc(NC(=O)c2ccccc2F)ccc1NC(=O)c1cc2ccccc2o1,24%
23,Cc1ccc(-c2nc3ccccc3o2)cc1NC(=O)COc1ccccc1C,50% (active)
24,Cc1ccc(C(=O)Nc2ccc3oc(-c4ccc(F)cc4Cl)nc3c2)cc1[N+](=O)[O-],0%
25,N#C/C(=C/c1ccc(Sc2ccccc2)o1)c1nc2ccccc2[nH]1,15%
26,CCc1c(C)sc(NC(=O)C2CCCO2)c1C(N)=O (stereo unspecified),0%

row,SMILES,inhibition
1,CCCCNCCCCOc1ccccc1C(C)(C)C,8%
2,O=C(CCCN1C(=O)c2cccc3cccc(c23)C1=O)N1CCCCC1,29%
3,Clc1ccc(CN2CCN(/N=C/c3ccc(-c4ccccc4)cc3)CC2)cc1,8%
4,COc1ccc(/C=C\C(=O)c2c(-c3ccccc3)c3cc(C)ccc3[nH]c2=O)cc1,7%
5,CS(=O)(=O)N(CC(=O)NCCSc1ccc(Cl)cc1)c1ccc(Br)cc1,8%
6,CCOc1cc(C)cc2oc(=O)c(Cc3ccccc3)c(C)c12,46%
7,Cc1ccc(C(=O)NC(C(=O)NC(C)(C)C)C23CC4CC(CC(C4)C2)C3)cc1 (stereo unspecified),16%
8,O=C1c2ccccc2C(=O)c2c(O)c([N+](=O)[O-])cc(O)c21,20%
9,O=C(O)COc1ccc(N2C(=O)CCC2=O)cc1,12%
10,COc1ccc(C(=O)NC(=S)Nc2ccc3oc(-c4ccccc4)nc3c2)cc1Br,47%
11,Nc1nnc(SCC(=O)Nc2ccccc2Oc2ccccc2)s1,4%
12,Cc1nc2sccn2c1-c1csc(Nc2ccc(O)cc2)n1,12%
13,Cc1ccc2nc(-c3ccc(NC(=S)NC(=O)c4ccccc4F)cc3)sc2c1,52% (active)
14,Cc1nnc(NC(=O)Cc2ccc(Br)cc2)s1,3%
15,CC1=C(C(=O)OCc2ccccc2)C(c2ccc(C)s2)NC(=O)N1 (stereo unspecified),55% (active)
16,Cc1ccc(S(=O)(=O)/N=C2/C=C(Br)C(=O)c3ccccc32)cc1,32%
17,Cc1ccccc1-n1c(O)c(C=NCc2ccccc2F)c(=O)[nH]c1=O,9%
18,CC1=C(C(=O)OCC2CCCO2)C(c2cc3c(cc2[N+](=O)[O-])OCO3)C2=C(CCCC2=O)N1 (stereo unspecified),6%
19,CC(C)c1ccc(/C=C/C(=O)Nn2cnnc2)cc1,0%
20,O=C(COc1ccccc1)Nc1ccccc1C(=O)Nc1ccc(C(=O)O)cc1,1%
21,O=C(COC(=O)c1cc(-c2ccccc2)nc2ccc(Cl)cc12)c1ccc([N+](=O)[O-])cc1,4%
22,O=C(O)CCC(=O)NNC(=O)c1ccncc1,10%
23,COc1ccc(OC)c(/C=C2\C(=O)NC(=S)N(c3ccc(Br)cc3)C2=O)c1,12%
24,COc1ccccc1NC(=O)C(=O)NCc1ccc(C)cc1,57% (active)
25,CCCSc1nc2ccccc2c(=O)n1CC1CCCCC1,1%
